The results in this text go back to PMC4336329 (PLoS ONE, 2015).

The structures appear in SMILES notation. In all, about 310,000 compounds went through this assay and about 2,200 (0.71%) showed an effect of 50% or more. The effect is printed as a negative number. Shown is part of a subset that was picked to be rich in strong results.

Chain of human ether-à-go-go-related gene (hERG) potassium channel (Q12809 whole entry, looked up): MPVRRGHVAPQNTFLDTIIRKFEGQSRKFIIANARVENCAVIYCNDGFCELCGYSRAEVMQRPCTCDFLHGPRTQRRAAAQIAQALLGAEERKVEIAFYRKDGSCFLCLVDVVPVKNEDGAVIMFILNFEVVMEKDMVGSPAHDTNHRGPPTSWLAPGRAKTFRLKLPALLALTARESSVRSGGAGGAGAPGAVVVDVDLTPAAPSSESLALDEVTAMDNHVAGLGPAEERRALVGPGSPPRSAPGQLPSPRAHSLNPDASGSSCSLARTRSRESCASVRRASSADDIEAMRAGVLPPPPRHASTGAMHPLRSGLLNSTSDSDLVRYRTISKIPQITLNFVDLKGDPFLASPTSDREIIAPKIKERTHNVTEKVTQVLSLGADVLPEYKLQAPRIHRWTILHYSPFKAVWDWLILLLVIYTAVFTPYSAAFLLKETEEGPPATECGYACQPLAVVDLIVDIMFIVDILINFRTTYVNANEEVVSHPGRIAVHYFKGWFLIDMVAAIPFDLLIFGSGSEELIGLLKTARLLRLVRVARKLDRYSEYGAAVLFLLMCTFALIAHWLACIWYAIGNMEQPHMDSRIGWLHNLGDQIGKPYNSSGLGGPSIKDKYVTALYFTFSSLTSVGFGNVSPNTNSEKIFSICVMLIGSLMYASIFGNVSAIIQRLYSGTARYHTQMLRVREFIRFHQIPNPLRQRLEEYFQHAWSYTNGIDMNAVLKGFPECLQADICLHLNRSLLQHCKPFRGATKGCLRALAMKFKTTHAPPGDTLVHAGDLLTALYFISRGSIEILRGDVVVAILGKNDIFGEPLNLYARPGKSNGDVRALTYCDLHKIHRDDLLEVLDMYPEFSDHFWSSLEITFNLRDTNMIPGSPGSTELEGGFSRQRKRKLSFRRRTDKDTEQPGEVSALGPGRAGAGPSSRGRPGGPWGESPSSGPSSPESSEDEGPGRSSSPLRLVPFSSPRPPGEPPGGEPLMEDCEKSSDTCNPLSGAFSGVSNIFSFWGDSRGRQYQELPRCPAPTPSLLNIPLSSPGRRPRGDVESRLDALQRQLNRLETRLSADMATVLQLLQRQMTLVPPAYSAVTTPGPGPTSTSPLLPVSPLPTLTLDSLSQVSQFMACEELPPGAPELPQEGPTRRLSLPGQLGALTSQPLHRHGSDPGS

The assay has as its target human ether-à-go-go-related gene (hERG) potassium channel (human, UniProt Q12809). The assay can be described thus: primary screen, population patch clamp on CHO cells stably expressing hERG; higher = less effect of the substance.
Regarding `Nc1nc(CN2CCN(C(c3ccccc3)c3ccccc3)CC2)nc(Nc2ccccc2)n1`, the “hERG current change (%, negative = inhibition) at 1uM” value was 10.2%. Next, `CN1CCN(C2=C(Cl)C(=O)N(CCc3ccccc3)C2=O)CC1`: 17.7%; `C=CCc1ccccc1OCC(O)CN1CCN(c2ccccc2F)CC1.Cl` (stereo not drawn): -0.42%; `Cl.c1ccc(COc2ccccc2CNC23CC4CC(CC(C4)C2)C3)cc1`: -73.8%. For the molecule `CC(=O)N1CCN(C2=NC(=O)C(=C3CCCCC3)S2)CC1`, the “hERG current change (%, negative = inhibition) at 1uM” value was -2.21%. `O=C(c1cccs1)N1CCN(c2nc3ccccc3s2)CC1`: the “hERG current change (%, negative = inhibition) at 1uM” value amounted to 7.28%.

As for `CC(=O)Nc1ccc(-c2nnc(SCc3ccccc3C#N)n2C)cc1`, the “hERG current change (%, negative = inhibition) at 1uM” value was determined as -5.5%. For the molecule `CCC1CCCCN1CCCNC(=O)c1ccc2c(c1)N(Cc1ccc(F)cc1)C(=O)c1ccccc1S2=O` (stereo not drawn), the “hERG current change (%, negative = inhibition) at 1uM” value is -13.7%. Consider `CCN1CCN(c2cc(C)c3cc(NC(=S)N(C)Cc4ccccc4)ccc3n2)CC1`, for which the “hERG current change (%, negative = inhibition) at 1uM” value is on record as -56.7%.

Regarding `Cc1ccc(Cn2c(=N)c(C(=O)NCCN3CCOCC3)cc3c(=O)n4ccccc4nc32)cc1`, the “hERG current change (%, negative = inhibition) at 1uM” value came to -8.25%. The figure for `Cc1cccc(C(=O)NCC(=O)N2CC=C(c3ccccc3)CC2)c1` is -1.82%. Regarding `O=C(CSc1nc2ccccc2c(=O)[nH]1)N1CCN(c2ccccc2)CC1`, the “hERG current change (%, negative = inhibition) at 1uM” value came out at 12.9%. For `Cc1c(F)cccc1NC(=O)CSCC(=O)Nc1ccccc1`, the “hERG current change (%, negative = inhibition) at 1uM” value is listed as 5.59%.

`O=C(Nc1cccc(Oc2ccc3c(c2)C(=O)NC3=O)c1)c1cccs1`: the “hERG current change (%, negative = inhibition) at 1uM” value was found to be -2.79%. Regarding `CCCCOc1ccc(CN(C)c2ncnc(N)n2)cc1`, the “hERG current change (%, negative = inhibition) at 1uM” value is recorded as -1.16%. Turning to `O=C(Cn1c(C(=O)N2CCN(C3CCCCC3)CC2)cc2sccc21)c1ccccc1`, the “hERG current change (%, negative = inhibition) at 1uM” value is listed as -47.5%. For `CC(C)=CCCC(C)CN1CCC(n2nccc2NC(=O)C2CCCC2)CC1` (stereo not drawn), the “hERG current change (%, negative = inhibition) at 1uM” value is listed as -50.3%. Regarding `Cc1ccc2c(CN3CCN(Cc4ccccc4)CC3)cc(=O)oc2c1`, the “hERG current change (%, negative = inhibition) at 1uM” value is listed as -84%. Next, `COc1cc(O)c(C(CC(=O)N2CCCC(C)C2)c2ccc3c(c2)OCO3)c(OC)c1` (stereo not drawn): 14.5%; `COc1ccc(CN2CCN(CC(=O)Nc3ccccc3C(=O)NC3CC3)CC2)cc1F`: -99.6%. Consider `C/C=C/c1ccc(OCCCNC)c(OC)c1.O=C(O)C(=O)O`, for which the “hERG current change (%, negative = inhibition) at 1uM” value worked out at -10.9%.

Regarding `COc1ccc(C(CCN2CCCCC2)c2c(O)cc(OC)cc2OC)cc1` (stereo not drawn), the “hERG current change (%, negative = inhibition) at 1uM” value is -71.3%. Take `CC(C)=CCCC(C)CN1CCC(n2nccc2NC(=O)c2cccnc2)CC1` (stereo not drawn): the “hERG current change (%, negative = inhibition) at 1uM” value was -5.79%. `CN(Cc1ccc(-n2cccn2)cc1)Cc1cn(C)nc1-c1ccccc1F`: the “hERG current change (%, negative = inhibition) at 1uM” value is recorded as -63.5%.

Turning to `CCOC(=O)N1CCN(C(=O)/C(=C/c2ccc(Br)cc2)NC(=O)c2ccc(OC)cc2)CC1`, the “hERG current change (%, negative = inhibition) at 1uM” value is on record as -81.5%.

For `O=C(NCc1ccc2c(c1)OCO2)c1ccc(S(=O)(=O)C(F)F)cc1`, the “hERG current change (%, negative = inhibition) at 1uM” value is listed as -0.408%.

Turning to `CC(C)C(NC(=O)C1CCCCC1)C(=O)N1CCN(c2ccc(F)cc2)CC1` (stereo not drawn), the “hERG current change (%, negative = inhibition) at 1uM” value was found to be -32.1%. With `Brc1ccc(CN2C3=NCCCN3c3ccccc32)cc1.Cl`, the “hERG current change (%, negative = inhibition) at 1uM” value was -55.6%.

With `Cc1ccc2cc(CN(Cc3ccco3)C(=O)C3CCCCC3)c(=O)[nH]c2c1C`, the “hERG current change (%, negative = inhibition) at 1uM” value turned out to be 6.2%. For the molecule `Cn1c(=O)c2c(ncn2CC(=O)N2CCN(c3ccc(F)cc3)CC2)n(C)c1=O`, the “hERG current change (%, negative = inhibition) at 1uM” value is recorded as -0.183%. Consider `Cc1cc(C)c2cc(C(=O)N3CCC(C(=O)c4ccc(F)cc4)CC3)[nH]c2c1`, for which the “hERG current change (%, negative = inhibition) at 1uM” value is 8.43%. The figure for `Cc1ccc(S(=O)(=O)NCCC(=O)N2CCCCCCC2)cc1` is 22.3%.

`O=C(COc1ccccc1[N+](=O)[O-])NCC1(N2CCCCC2)CCCCC1`: the “hERG current change (%, negative = inhibition) at 1uM” value came to -4.91%.

On to `CC(C)CCn1c(SCCN2CCOCC2)nc2c1c(=O)[nH]c(=O)n2C`, for which the “hERG current change (%, negative = inhibition) at 1uM” value was determined as 1.89%. Take `CCOc1ccc2[nH]c(O)c(NC(C)=O)c2c1`: the “hERG current change (%, negative = inhibition) at 1uM” value was 5.98%. For the molecule `O=c1[nH]c(SCc2ccccc2)nc2c1cnn2-c1ccc(F)cc1`, the “hERG current change (%, negative = inhibition) at 1uM” value is 4.7%. On to `CNC(=S)NNC(=O)c1sc2cc(C(F)(F)F)cnc2c1-c1ccccn1`, for which the “hERG current change (%, negative = inhibition) at 1uM” value was 4.79%. With `O=C(N/C(=C/c1cccs1)C(=O)N1CCOCC1)c1cccs1`, the “hERG current change (%, negative = inhibition) at 1uM” value was 8.07%. As to `O=C(/C=C/c1ccc(S(=O)(=O)NCc2ccco2)cc1)N1CCN(c2ccccc2)CC1`, the “hERG current change (%, negative = inhibition) at 1uM” value is 5.15%. As to `Nc1nc(N2CCCCC2)nc(N(c2ccccc2)c2ccccc2)n1`, the “hERG current change (%, negative = inhibition) at 1uM” value is 15.2%. Consider `COc1cccc(C(=O)Nc2cccc(C(C)=O)c2)c1`, for which the “hERG current change (%, negative = inhibition) at 1uM” value was 11.4%.

As for `Cc1ccc2nc(C)c3c(c2c1)N(c1ccccc1)CC3`, the “hERG current change (%, negative = inhibition) at 1uM” value was -70%. Next, `CCc1cc(=O)oc2cc(C)cc(OCC(=O)NCc3ccncc3)c12`: -8.01%; `COc1cccc(NC(=O)CSc2nc3c(sc4ccccc43)c(=O)n2CCCN2CCCC2)c1`: -3.14%; `Cc1ccc(S(=O)(=O)N(CC(O)CN2CCCC2)c2ccccc2)cc1` (stereo not drawn): -44.8%. Turning to `CCCNc1nc(C)cc(-c2cc(C(=O)Nc3ccccc3)on2)n1`, the “hERG current change (%, negative = inhibition) at 1uM” value was 6.25%. As for `COc1ccc(/C(C)=N/N=C2/NC(=O)CC(C(=O)O)S2)cc1` (stereo not drawn), the “hERG current change (%, negative = inhibition) at 1uM” value came out at 5.89%. Consider `COc1ccccc1CN1CCC(n2nccc2NC(=O)c2ccccc2Cl)CC1`, for which the “hERG current change (%, negative = inhibition) at 1uM” value stood at -47.2%.

Turning to `CCOCCCn1c(=NC(=O)c2ccc(OC)c(OC)c2)c(C#N)cc2c(=O)n3cccc(C)c3nc21`, the “hERG current change (%, negative = inhibition) at 1uM” value is reported as -11%.

With `CC1(C)Cc2c(cnn2-c2ccc(F)cc2)C(NC(=O)c2ccoc2)C1` (stereo not drawn), the “hERG current change (%, negative = inhibition) at 1uM” value is -95.7%. In the case of `Fc1ccc(Cn2nnnc2C(c2cccs2)N2CCCCCC2)cc1` (stereo not drawn), the “hERG current change (%, negative = inhibition) at 1uM” value was 0.84%. As for `CC1(C(=O)NCCc2c[nH]c3ccccc23)C=CC2(CCCCC2)N1C(=O)c1ccccc1` (stereo not drawn), the “hERG current change (%, negative = inhibition) at 1uM” value turned out to be 2.59%. Next, `CCCCCCCCCCOC(=O)Cn1c(COc2ccccc2)[n+](C)c2ccccc21.[Cl-]`: -46.5%; `CCc1ccc(C(=O)OCC(=O)Nc2cccc(S(=O)(=O)NC3=NCCCCC3)c2)cc1`: 7.29%. On to `Cn1cccc1C(=O)NC1CCCCC1`, for which the “hERG current change (%, negative = inhibition) at 1uM” value is on record as 5.24%. For `COc1ccc(OC)c(NC(=O)CN2CCC(NC(=O)c3ccccc3C)CC2)c1`, the “hERG current change (%, negative = inhibition) at 1uM” value worked out at -4.31%.

Turning to `COc1ccc(CCC(C)N2CCC(CO)(Cc3ccccc3)CC2)cc1` (stereo not drawn), the “hERG current change (%, negative = inhibition) at 1uM” value was determined as -31.6%. With `COc1cc(NS(=O)(=O)c2ccc(NC(=O)COc3ccccc3Cl)cc2)nc(OC)n1`, the “hERG current change (%, negative = inhibition) at 1uM” value was 4.62%.

With `O=C(Nc1ccc(N2CCN(C(=O)c3cccs3)CC2)cc1)c1ccc([N+](=O)[O-])o1`, the “hERG current change (%, negative = inhibition) at 1uM” value was determined as -15.8%.

In the case of `Cc1c(CCOC(=O)c2ccccc2)sc[n+]1CC(=O)c1ccc(Br)cc1.[Br-]`, the “hERG current change (%, negative = inhibition) at 1uM” value is -82.8%. For `Cc1ccc(Cn2c(SCCN3CCCCC3)nc3c2c(=O)[nH]c(=O)n3C)cc1`, the “hERG current change (%, negative = inhibition) at 1uM” value was -77.5%. The figure for `COc1cc2c(cc1OC)C1(Nc3c-2c(Cc2ccccc2)nn3-c2ccccc2)C(=O)Nc2ccccc21` (stereo not drawn) is 12.4%; for `O=C1NC(=O)C(CCc2ccncc2)(C2CCCCC2)C(=O)N1` it is 11.2%. Take `CN(C)c1ccc(CNS(=O)(=O)c2csc(C(N)=O)c2)cc1`: the “hERG current change (%, negative = inhibition) at 1uM” value is reported as 13%. Take `O=C(O)CCN(CCC(=O)O)c1nnc(SCc2ccccc2)s1`: the “hERG current change (%, negative = inhibition) at 1uM” value was 11.7%. As for `CCOC(=O)c1cc(-c2ccccc2)sc1NC(=O)CSc1nnc(N)s1`, the “hERG current change (%, negative = inhibition) at 1uM” value was 2.01%.

As for `CCN(CC)C(=O)CSc1nc2c(sc(=S)n2CC)c(=O)n1-c1ccccc1`, the “hERG current change (%, negative = inhibition) at 1uM” value was found to be -13.3%. The figure for `COc1ccc(N2CCN(CC(=O)Nc3ccc(SC(F)F)cc3)CC2)cc1` is -35.8%; for `Cc1ccc(S(=O)(=O)CC(=O)c2ccc(C(C)(C)C)cc2)cc1` it is 2.43%. As to `CCN(C(=O)CSc1nnnn1-c1ccccc1)c1c(N)n(Cc2ccccc2)c(=O)[nH]c1=O`, the “hERG current change (%, negative = inhibition) at 1uM” value was 15.9%. On to `CS(=O)(=O)N(Cc1cccc(CN(C(C(=O)O)c2ccccc2)S(C)(=O)=O)c1)C(C(=O)O)c1ccccc1` (stereo not drawn), for which the “hERG current change (%, negative = inhibition) at 1uM” value is on record as 16.9%. Consider `COc1ccc(C(=O)N/C(=C\c2ccccc2)C(=O)N2CCOCC2)cc1`, for which the “hERG current change (%, negative = inhibition) at 1uM” value was 9.79%. Next, `Cn1c(CN2CCCC2)nc2cc(NS(=O)(=O)c3ccc(Cl)cc3)ccc21`: -31%; `O=C(NC1CCCN(Cc2ccc(Cl)cc2)C1)c1cccc(F)c1` (stereo not drawn): -18.6%; `Cc1ccc(Cn2c(=N)c(C(=O)NCc3ccco3)cc3c(=O)n4ccccc4nc32)cc1`: -67.9%. On to `CCN1CCC(n2nccc2NC(=O)c2ccccc2Cl)CC1`, for which the “hERG current change (%, negative = inhibition) at 1uM” value was found to be 10.5%. The figure for `CCOc1ccc(S(=O)(=O)N(CC(=O)NCc2cccnc2)c2ccc(F)cc2)cc1` is -67.2%; for `O=C(Cc1ccccc1)N1CCC2(CC1)NCCc1[nH]cnc12` it is 20.4%; for `CN1CCN(CCCN(Cc2ccco2)C(=S)Nc2ccc(Cl)cc2)CC1` it is -53.8%. `C/C(=N/NC(=O)c1ccc(O)cc1)c1cccc([N+](=O)[O-])c1`: the “hERG current change (%, negative = inhibition) at 1uM” value is listed as 9.78%.

As to `Cc1nonc1NC(=O)CSc1nnc(-c2ccoc2C)n1C`, the “hERG current change (%, negative = inhibition) at 1uM” value amounted to 9.71%. `Cc1nn(C)c(Cl)c1CN1CCCC(C(=O)Nc2cccc(-n3cccn3)c2)C1` (stereo not drawn): the “hERG current change (%, negative = inhibition) at 1uM” value is on record as -3.6%. Next, `CC(C)C(NC(=S)NCc1ccccc1)C(=O)O` (stereo not drawn): 12.7%; `N=c1c2c(-c3ccccc3)c(-c3ccccc3)n(Cc3ccccc3)c2ncn1CCO`: 0.416%. Regarding `CCOCCCNC(=S)Nc1ccc2nc(N3CCCC3)cc(C)c2c1`, the “hERG current change (%, negative = inhibition) at 1uM” value is listed as -74.8%.

Turning to `CCc1ccc(OCC(=O)O/N=C(\N)c2cccnc2)cc1`, the “hERG current change (%, negative = inhibition) at 1uM” value is 0.0916%. Consider `CCOc1cc2[nH]c(=S)n(Cc3ccc(C)o3)c(=O)c2cc1OCC`, for which the “hERG current change (%, negative = inhibition) at 1uM” value was -3.56%.
